Measurements as given in the supplement of paper PMC13380429.
Unmarked numbers belong to inactive results.

Test system: Vero E6 infected with SARS-CoV-2
Test: inhibition of SARS-CoV-2 cytopathic effect; higher = more antiviral protection, active = above 15
Settings: 48 h

SMILES | inhibition of SARS-CoV-2 cytopathic effect (1 nM) | inhibition of SARS-CoV-2 cytopathic effect (8.33 nM) | inhibition of SARS-CoV-2 cytopathic effect (100 nM) | inhibition of SARS-CoV-2 cytopathic effect (833.33 nM) | inhibition of SARS-CoV-2 cytopathic effect (10000 nM)
Cn1cnnc1Sc1c([N+](=O)[O-])ncn1C | 3.11% | 1.9% | 2.13% | 5% | 2.84%
N=C(N)N/N=C/c1c(Cl)cccc1Cl [guanaben-acetate] | -2.82% | -0.46% | -3.74% | -2.55% | -1.82%
Nc1ccc(S(=O)(=O)NC(=O)c2ccccc2)cc1 [sulfabenzamide] | -2.34% | -0.25% | -1.3% | -0.48% | -0.81%
C[n+]1ccccc1C=NO [pralidoxime] | 1.86% | 0.25% | 0.14% | 0.94% | 1.11%
CCn1cc(C(=O)O)c(=O)c2cc(F)c(N3CCNCC3)nc21 [enoxacin] | 4.58% | 2.38% | 0.25% | -2.16% | 0.56%
CC(C)NC[C@@H](O)COc1ccccc1-n1cccc1 (racemic) [isamoltane] | 1.05% | -0.83% | 1.76% | 1.65% | -0.73%
CN(C)Cc1c(C(=O)NCCOc2ccc(C(=O)NO)cc2)oc2ccccc12 | -1.08% | 3.14% | -1.35% | -15.5% | -26.9%
CC(C)n1nc(-c2ccc3oc(N)nc3c2)c2c(N)ncnc21 | 1.94% | 2.32% | 1.66% | -3.23% | -4.59%
C=CCN1C[C@H](C(=O)N(CCCN(C)C)C(=O)NCC)C[C@@H]2c3cccc4[nH]cc(c34)C[C@H]21 [cabergoline] | -19% | -12.2% | -10% | -8.73% | -14.1%
C=CCCCCCCCCC(=O)[O][Zn][O]C(=O)CCCCCCCCC=C [zinc-undecylenate] | 0.73% | 0.52% | -0.83% | 0.72% | 2.73%
CN(C)CCn1nnnc1SCC1=C(C(=O)O)N2C(=O)[C@@H](NC(=O)Cc3csc(N)n3)[C@H]2SC1 [cefotiam] | 1.69% | -0.06% | -0.67% | 1.14% | 0.56%
CO[C@@]1(NC(=O)C2SC(=C(C(N)=O)C(=O)O)S2)C(=O)N2C(C(=O)O)=C(CSc3nnnn3C)CS[C@@H]21 (stereo not given in full) [cefotetan] | 0.97% | 1.11% | 2.32% | -0.94% | 0.24%
CCCCCCCCCCCCCCCC[n+]1ccccc1 [cetylpyridinium] | 1.63% | 0.22% | 1.76% | -0.25% | -21.9%
O=c1[nH]c(=O)n([C@H]2C[C@H](O)[C@@H](CO)O2)cc1C(F)(F)F [trifluridine] | -2.13% | 0.14% | 0.73% | 1.01% | -1.77%
CCOc1nc2cccc(C(=O)OC(C)OC(=O)OC3CCCCC3)c2n1Cc1ccc(-c2ccccc2-c2nn[nH]n2)cc1 (stereo not given) [candesartan-cilexetil] | -0.98% | -0.29% | -1.43% | -3.03% | -2.32%
O=C([O-])CN1CCN(CC(=O)[O-])CCN([C@H](CO)[C@H](O)CO)CCN(CC(=O)[O-])CC1.[Gd+3] (racemic) [gadobutrol] | -1.29% | 1.41% | 0.03% | 0.17% | 2.16%
Cc1ccccc1C(C(=O)NC1CCCCC1)N(C(=O)Cn1ccnc1C)c1cccc(F)c1 (stereo not given) | -0.81% | -1.8% | 0.77% | 1.79% | -0.96%
CN1C(=O)/C(=C2/C(=O)Nc3ccccc32)c2ccccc21 [meisoindigo] | -1.49% | -3.61% | -2.28% | 1.46% | 18.2% (active)
CCC[C@H](N[C@@H](C)C(=O)N1[C@H](C(=O)O)C[C@@H]2CCCC[C@@H]21)C(=O)O [perindoprilat] | 4.13% | -0.1% | 3.43% | 0.42% | -3.18%
CN1C[C@@H]2CN(c3ccc(-c4ccccc4)nn3)C[C@@H]2C1 | 1.02% | -1.9% | 0.67% | 0.54% | -3.37%

SMILES | inhibition of SARS-CoV-2 cytopathic effect (1 nM) | inhibition of SARS-CoV-2 cytopathic effect (8.33 nM) | inhibition of SARS-CoV-2 cytopathic effect (100 nM) | inhibition of SARS-CoV-2 cytopathic effect (833.33 nM) | inhibition of SARS-CoV-2 cytopathic effect (10000 nM)
CCCCCCCCCCOc1cc2c(O)c(C(=O)OCC)cnc2cc1OCC [decoquinate] | -0.9% | -0.75% | -1.59% | -0.59% | 2.03%
OC[C@H]1O[C@H](O[C@H]2[C@H](O)[C@@H](O)[C@H](O)O[C@@H]2CO)[C@H](O)[C@@H](O)[C@@H]1O [D-(+)-maltose] | -1.05% | -1.49% | -0.09% | -1.17% | -3.27%
CCC(=O)Nc1cccc(Oc2nc(Nc3ccc(N4CCN(C)CC4)cc3OC)ncc2Cl)c1 | -2.36% | -1.81% | -3.83% | -2.5% | 1.78%
OC1=c2ccccc2=C(NC2CCCCC2)/C1=C\c1ccccc1 | 0.53% | 0.22% | 0.42% | 13.8% | 45.5% (active)
Nc1ncnc2c1ncn2[C@H]1CC[C@@H](CO)O1 [dideoxyadenosine] | 2.15% | 2.41% | 2.1% | 1.23% | 4.14%
CN(C)CC[C@@]1(c2ccc(Cl)cc2)Cc2ccccc2C(=O)O1 (racemic) | -1.76% | -2.36% | -1.71% | -2.86% | -3.54%
Cc1nnc(C(C)C)n1C1C[C@H]2CC[C@@H](C1)N2CC[C@H](NC(=O)C1CCC(F)(F)CC1)c1ccccc1 (stereo in doubt) [maraviroc] | -2.38% | -1.45% | 1.77% | -0.21% | 2.92%
Cc1ncc(C)n2nc([C@@H]3C[C@H]3c3nc4c5cccnc5ccn4c3C)nc12 | 0.4% | 0.57% | 0.67% | -1.22% | 4.45%
N[C@@H](C[C@@H](F)C(=O)O)C(=O)O | 0.4% | 1.43% | 2.09% | -2.92% | -1.49%
O=C1Nc2ccc(Cl)c3c2C1(CCCCN1CC=C(c2ccc(Cl)cc2)CC1)CCC3 (stereo not given) | 0.36% | -1.45% | -2.5% | -2.84% | -3.25%
CC(C)(C)NCC(O)c1cc(Br)no1 (stereo not given) [broxaterol] | -1.51% | -0.09% | -1.23% | -0.44% | -2.74%
O=C(COc1cccc2c(=O)[nH]ccc12)c1ccccc1 | -1.31% | 1.84% | -0.2% | -0.52% | 0.99%
O=C(CN1CCN(C(=O)c2ccco2)CC1)Nc1cc(C(F)(F)F)ccc1Cl | 0.23% | -4.63% | -0.17% | 1.03% | 5.23%
O=C(/C=C/c1ccc(O)cc1)c1ccc(O)cc1O [isoliquiritigenin] | -2.47% | -0.17% | 1.21% | 0.63% | 10.8%
CC(C)(C)C#Cc1cc(N(C(=O)[C@H]2CC[C@H](C)CC2)[C@H]2CC[C@@H](O)CC2)c(C(=O)O)s1 | 1.62% | 2.19% | -0.17% | 1.33% | 1.51%
CCOC(N)=O [urethane] | -3.1% | -4.31% | -0.41% | -2.2% | 1.53%
COC(=O)[C@H](Cc1ccccc1)NC(=O)[C@@H](N)CC(=O)O [aspartame] | -0.23% | -0.6% | 0.53% | -1.78% | 0.85%
CC(C)C(=O)Oc1ccc(CO)cc1[C@H](CCN(C(C)C)C(C)C)c1ccccc1 [fesoterodine] | -1.73% | -0.18% | -0.25% | -2.34% | 0.84%
CC[N+]1(C)CCCC(OC(=O)C(O)(c2ccccc2)c2ccccc2)C1 (stereo not given) [pipenzolate] | -0.09% | -0.02% | -2.48% | -0.83% | -1.6%
CC1(N)CCN(c2cnc(-c3cccc(Cl)c3Cl)c(N)n2)CC1 | -2.86% | 2.23% | 2.58% | -1.51% | -9.83%
